Compounds with a hit are over-represented: about 3.4% of the library has one in this group of screens.
MITF primary: MITF inhibitors, primary screen, biochemical, AlphaScreen, human. AlphaScreen MITF homodimerization, bead proximity signal. inhibition, % at 2.6 µM. 0.91% of 650,000 active. AID 1259374, 2018; in the data active = inhibition above about 50%;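 also: 0% = vehicle wells with protein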
FBW7 activator: FBW7 E3 ligase activators, primary screen, biochemical, AlphaScreen, human | AlphaScreen FBW7–phospho-cyclin E peptide binding, activator screen | normalized activity (activation), % at 26.1 µM | 0.13% of 650,000 active | AID 1259310, 2017; in the data active = normalized activity above about 1.9%;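 also: purified mutant Fbw7 with reduced substrate affinity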
GPR151 activ: activators of human GPR151, primary screen, cell-based, PathHunter beta-arrestin, luminescence; G-protein coupled receptor 151 (Homo sapiens), Q8TDV0; PathHunter beta-arrestin GPR151 cells; activation, % at 11.2 µM; 1% of 650,000 active; in the data active = activation above about 4.9%;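 also: 0% = median of compound wells and 100% = cells with positive control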
TEAD-YAP inh: TEAD-YAP interaction inhibition, primary screen, TEAD-YAP interaction inhibitor project, luminescence, HEK-TIYL cells; TEAD-Gal4/YAP UAS-luciferase luminescence; inhibition, % at 9.12 µM; 1.4% of 640,000 active; in the data active = inhibition above about 32%;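 also: 0% = median of test compound wells and 100% = reference inhibitor wells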
GPR151 confirm: GPR151 activators, triplicate retest, confirmation, cell-based, PathHunter beta-arrestin, luminescence. GPR151 PathHunter beta-arrestin cells, 90 min; % of EA-reagent control over plate median. shares compounds with GPR151 activ. 6,700 tested, under 10 active. activation, % at 11.2 µM;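 active = mean percent activation across replicates above the confirmation screen cutoff of 4.91%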
GPR119 counter: GPR119 activators in beta-arrestin cells, counter-screen for GPR151 activator project, cell-based, PathHunter beta-arrestin, luminescence, triplicate. shares compounds with GPR151 activ. 90 min; 0 = compound-well median, 100 = enzyme-acceptor control. activation, % at 11.2 µM. 0.3% of 6,700 active;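 active = mean percent activation in the counterscreen above 29.09%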;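 also: counterscreen on off-target GPR119 to flag nonselective hits from the GPR151 activator screen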
Target sequence (Q8TDV5 whole entry, looked up): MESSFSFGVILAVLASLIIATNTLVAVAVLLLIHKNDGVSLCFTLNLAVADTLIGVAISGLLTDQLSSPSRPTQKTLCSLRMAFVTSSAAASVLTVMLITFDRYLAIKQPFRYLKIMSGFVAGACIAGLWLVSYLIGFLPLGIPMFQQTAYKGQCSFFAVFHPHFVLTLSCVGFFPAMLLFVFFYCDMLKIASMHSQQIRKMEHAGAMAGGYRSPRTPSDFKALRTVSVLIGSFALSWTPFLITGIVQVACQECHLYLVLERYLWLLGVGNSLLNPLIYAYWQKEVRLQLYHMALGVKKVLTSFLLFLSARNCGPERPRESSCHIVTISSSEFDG
* marks the source's active call; other numbers are inactive results; / = not tested or not shown.

SMILES	MITF primary	FBW7 activator	GPR151 activ	TEAD-YAP inh	GPR151 confirm	GPR119 counter
O=C(Cn1cncn1)c1ccc(Cl)cc1	0	0	7.8*	-4	-1	-2
COc1cc(CN2CCCCCC2)cc(OC)c1O	18	0	3	10	/	/
CCC(C)NC(=O)C1=C(C)C(=O)OC12CCCCC2 (configuration not stated)	3	0	12*	1	-1	-6
Cc1cccc(NC(=O)CC2(CC(=O)O)CCCC2)c1	0	0	-1	-8	/	/
COc1cc(/C=N/NC(=O)c2ccccn2)ccc1OC(C)=O	6	0	-2	-51	/	/
CC(=O)NCCNC(=O)c1ccc(-c2ccccc2)nc1NCCc1ccccn1	-10	0	5.1*	12	0	-3
N#C/C(=C\c1cccc([N+](=O)[O-])c1)C(N)=O	2	0	5.7*	-3	0	3
CC(=O)c1ccc(NC(=O)C(Cc2ccccc2)n2cccc2)cc1 (configuration not stated)	7	0	5.2*	5	-1	6
COc1ccc(-n2c(C)c(C(=O)O)c3cc(OC)c4ccccc4c32)cc1	3	0	4.9*	16	0	5
CC(C)N(CCNC(=O)c1cccc(Nc2ccnn2C)n1)C(C)C	10	0	6.1*	-4	-1	-17
OCCC1CN(Cc2ccncc2)CCN1Cc1ccccc1F (configuration not stated)	9	0	6.6*	4	1	-6
O=C(CSc1cn(CCNC(=O)c2ccc(F)cc2)c2ccccc12)NCC1CCCO1 (configuration not stated)	6	0	-1	10	/	/
Cc1ccc(NC(=O)C(=O)NCCC2CCCCN2S(=O)(=O)c2cccs2)cc1C (configuration not stated)	1	0	2	11	/	/
CCCCC(=O)Nc1sc2c(c1C(=O)NC)CCN(C(=O)OC)C2	-2	0	1	10	/	/
O=[N+]([O-])c1ccccc1Sc1cc2c(N3CCOCC3)ncnc2s1	2	0	0	-6	/	/
Cc1[nH]c2ccc(OC(F)(F)F)cc2c1CCNC(=O)c1cccs1	7	0	0	-4	/	/
CCC(C)NCCCOc1ccc(C)cc1Cl (configuration not stated)	36	0	-1	1	/	/
O=C(O)Cn1c(=O)oc2cc(S(=O)(=O)N3CCCC3)ccc21	13	0	5	-6	/	/
Clc1ccccc1OCCN1CCNCC1	3	0	5.4*	7	1	9
Cc1cc2nc3s/c(=C/c4cc5c(cc4[N+](=O)[O-])OCO5)c(=O)n3c2cc1C	0	0	2	-5	/	/
COc1ccc(CCNc2ccnc(Nc3ccc4ncccc4c3)n2)cc1	63*	0	5.9*	51*	0	2
Cn1cc(-c2cnc3c(n2)[nH]c(=O)n3CC2CC2)cn1	22	0	7.7*	5	1	8
Nc1ccc(NS(=O)(=O)c2ccc3c(c2)OCCCO3)cc1	18	0	6.5*	0	-1	0
CCOc1ccc(/C=N/NC(=O)C(O)c2ccccc2)c(O)c1 (configuration not stated)	9	0	5.8*	-6	1	6
COc1ccc(-c2cnn3ccc(Nc4ccc(O)cc4)nc23)cn1	0	0	1	0	/	/
SMILES	MITF primary	FBW7 activator	GPR151 activ	TEAD-YAP inh	GPR151 confirm	GPR119 counter
CCOC(=O)C1CCN(c2c(NCCCc3ccccc3)c(=O)c2=O)CC1	4	0	9.9*	-4	0	4
COc1ccc(CC2(CO)CCN(S(=O)(=O)c3cc(C)cs3)CC2)cc1	-14	0	0	3	/	/
COc1ccccc1N1CCN(C2CCCN(C3CCC3)C2)CC1 (configuration not stated)	12	0	1	-2	/	/
COc1cccc(C(=O)/C=C/Nc2cc(OC)ccc2OC)c1	9	0	1	-42	/	/
Cc1csc(NC(=O)CSc2nc(-c3ccco3)nc3c2c(=O)n(C)c(=O)n3C)n1	-4	0	6.6*	-8	0	2
O=C(CN(Cc1ccccc1)S(=O)(=O)c1ccc(Br)cc1)Nc1ccccc1Cl	-5	0	6.0*	-2	1	4
O=C(C(=O)N1CCN(Cc2ccc3c(c2)OCO3)CC1)N1CCN(Cc2ccc3c(c2)OCO3)CC1	-11	1	-2	2	/	/
Cc1cccc(NC(=O)Nc2nnc(N3CCCCC3)s2)c1	5	0	5.6*	-50	0	-2
CCN(CC)c1ccc(Nc2ncnc3ccc(Br)cc23)cc1	4	0	0	7	/	/
CN(C)c1ccc(NC2CC(=O)N(c3cccc4ccccc34)C2=O)cc1 (configuration not stated)	33	0	5.6*	5	0	4
CC(C)n1c(-c2csc3ccccc23)nc2c(NCCCN3CCCC3=O)ncnc21	-2	0	6.8*	5	1	-4
Cc1cccc(-n2c(O)c(/C=N/NC(=O)c3ccccc3Cl)c3ccccc3c2=O)n1	3	0	-1	-3	/	/
CC(c1ccccc1)C1Nc2ccccc2C(=O)N1c1cccc(C(F)(F)F)c1 (configuration not stated)	-5	0	-1	8	/	/
CCN(CC)S(=O)(=O)c1ccc(C(=O)Nc2nnc(-c3ccc(OC)cc3)o2)cc1	20	0	5.3*	4	0	-2
CCCCN(C)C(=O)CCNS(=O)(=O)c1ccc(Br)cc1	12	0	-2	5	/	/
OC(COCc1ccccc1)Cn1cnc2ccccc21 (configuration not stated)	1	0	2	-5	/	/
CCOC(=O)c1ccc(NC(=S)Nc2ccsc2C(=O)OC)cc1	-2	0	5.7*	-11	0	-14
CC(C)c1nnc(SCC(=O)NC(c2ccccc2)c2ccccc2)n1N	0	0	6.3*	-8	0	-7
COc1ccc(-c2ncccc2O)cc1	11	2	5.2*	-44	0	-2
CCOC(=O)N1CCC(NC(=O)c2ccc(CSCc3c(F)cccc3Cl)o2)CC1	-17	0	5.3*	1	-2	4
COc1ccc(NC(=O)COc2ccc(C)cc2C)c(OC)c1	10	0	7.9*	3	0	9
CCOc1ccccc1CNC(=O)C1c2ccccc2C(=O)N2CCc3ccccc3C12 (configuration not stated)	15	0	0	1	/	/

Compound activity deposited in PubChem BioAssay by The Scripps Research Institute Molecular Screening Center.
